Data reported in PubChem BioAssay (EPA / NIEHS).
Some compounds were tested as several samples or in several runs, with calls that do not always agree. Active and inactive are the calls of the source. How the source made its calls: active means hit-call score of the fitted dose curve at least 0.9, where 1 is the maximum; inactive means score below 0.9.

Assay: ATG_RORE_CIS: Attagene CIS-FACTORIAL HepG2 Assay for human RAR-related Orphan Receptor Element (RORE) (AID 2282959)
Conditions: HepG2 Attagene cis-factorial RORE reporter, mRNA; actives raise or lower the signal
Procedure: ATG_CIS is a cell-based, multiplexed-readout assay that uses HepG2, a human liver cell line, with measurements taken at 24 hours after chemical dosing in a 24-well plate.ATG_RORE_CIS is one of 52 assay component(s) measured or calculated from the ATG_CIS assay. It is designed to make measurements of mRNA induction, a form of inducible reporter, as detected with fluorescence intensity signals by Reverse transcription polymerase chain reaction (RT-PCR) and Capillary electrophoresis technology.Data from the assay component ATG_RORE_CIS was analyzed into 1 assay endpoint. This assay endpoint, ATG_RORE_CIS, was analyzed with bidirectional fitting relative to DMSO as the negative control and baseline of activity. Using a type of inducible reporter, measures of mRNA for gain or loss-of-signal activity can be used to understand the reporter gene at the transcription factor-level as they relate to the gene RORA and RORB and RORC. Furthermore, this assay endpoint can be referred to as a primary readout, because this assay has produced multiple assay endpoints where this one serves a reporter gene function. To generalize the intended target to other relatable targets, this assay endpoint is annotated to the nuclear receptor intended target family, where the subfamily is orphan.
Human liver HepG2 cells are transiently transfected with multiple reporter transcription units (MRTUs) in 6-well plates using FuGene 6 reagent (Roche; 3 ml FuGene/1 mg DNA). The MRTU constructs are regulated by a cis-regulating element (promoter). […] A major difference between the CIS and TRANS system is that in CIS activities of endogenous TFs are measured, whereas the TRANS assay evaluates changes in activities of exogenous, chimeric NR-Gal4 proteins. […] At the end of 24 hour incubation, total RNA was isolated using TriZol reagent (Invitrogen). The isolated RNA is then reverse-transcribed using oligo(dT) primer and Mo-MLV reverse transcriptase (Invitrogen) with DNAse I (Ambion) treatment for 30 min. The one-tenth of the produced cDNA was amplified by PCR using Taq DNA polymerase (Invitrogen) and two reporter sequence-specific primers. The PCR products were fluorescently labeled by primer extension with 6-arboxyfluorescein (6-FAM) 5'-labeled reporter sequence-specific primer (2 min at 95 C, 20 s at 68 C and 10 min at 72 C) and these products were digested with 5U of HpaI (New England Biolabs) for 2h at 37 C. The fragments were purified using Qiaquick PCR columns (Qiagen), analyzed on an ABI 3130xL genetic analyzer (Applied Biosystems) with peak positions identified by using a set of X-rhodamine (ROX)-labeled MapMarker1000 molecular weight standards (BioVentures). The raw capillary electrophoresis data was processed using Attagraph software (Attagene).

SMILES	outcome	AC50
CCC(=O)c1ccccc1	inactive	
C[C@]12CCC(=O)C[C@@H]1CC[C@@H]1[C@@H]2CC[C@]2(C)[C@@H](O)CC[C@@H]12	inactive	42.3 µM (active)
CC(C)(c1ccccc1)c1ccc(O)c(C(C)(C)c2ccccc2)c1	inactive	
Oc1c(I)cc(I)cc1I		31.1 µM (active)
ClCc1ccccn1	inactive	
Cc1cc(=O)[nH]o1	inactive	
CCCCCCCCc1ccc(O)cc1	inactive	
CCOP(=S)(OCC)Oc1nc(Cl)c(Cl)cc1Cl	inactive	
O=C(O)Cc1ccccc1	inactive	
COc1ccc(OC)c(C=O)c1	inactive	
O=C/C=C/c1ccccc1	inactive	
CC1(C)CCC(Cc2ccc(Cl)cc2)C1(O)Cn1cncn1 (stereo not given)	inactive	
CC(C#N)CCC#N (stereo not given)	inactive	
C(=NC1CCCCC1)=NC1CCCCC1		2.33 µM (active)
COP(=O)(OC)OC	inactive	
CCSC(C)CC1CC(=O)C(C(CC)=NOC/C=C/Cl)=C(O)C1 (stereo not given)	inactive	
O=S(=O)(c1ccc(Cl)cc1)c1ccc(Cl)cc1	inactive	
Oc1ccc(-c2ccccc2)cc1		162 µM (active)
ClCc1cccnc1	inactive	
COc1cc(OC)nc(NC(=O)NS(=O)(=O)c2ncccc2C(=O)N(C)C)n1	inactive	

SMILES	outcome	AC50
O=[N+]([O-])c1c(Cl)c(Cl)cc(Cl)c1Cl	inactive	
CC(=O)C(Cl)C(=O)N(C)C (stereo not given)	inactive	
Cl/C=C/Cl	inactive	
CCCCP(CCCC)CCCC	inactive	
C[C@H]1CCCC(=O)CCC/C=C/c2cc(O)cc(O)c2C(=O)O1	inactive	
ClC1=C(Cl)[C@]2(Cl)[C@H]3[C@H]([C@H]4C=C[C@H]3C4)[C@@]1(Cl)C2(Cl)Cl	inactive	
C[C@@H](Oc1ccc(Cl)cc1Cl)C(=O)O	inactive	
CC(C)C1CCC(Cc2ccc(Cl)cc2)C1(O)Cn1cncn1 (stereo not given)	inactive	
COP(=S)(OC)Oc1ccc(Sc2ccc(OP(=S)(OC)OC)cc2)cc1		37.2 µM (active)
OCc1ccco1	inactive	
CC(C)(C)c1cc(O)ccc1O		54.6 µM (active)
CCN1CCC2(CC1)COc1cc3c(cc12)N(C(=O)c1ccc(-c2ccc(-c4nnc(C)o4)cc2C)cc1)CC3	inactive	
ClCC(Cl)CCl	inactive	
OCC(O)CCl (stereo not given)	inactive	
CCOC(=O)Nc1cccc(OC(=O)Nc2ccccc2)c1	inactive	
c1ccc(N=NNc2ccccc2)cc1	inactive	
Nc1cccc2ccccc12	inactive	
O=C1CCCN1	inactive	
CCCCOCCOC(C)=O	inactive	
